Source: PubChem BioAssay
DT40 TDP1 no CPT = qHTS for Inhibitors of human tyrosyl-DNA phosphodiesterase 1 (TDP1): qHTS in cells in absence of CPT; Potency, µM (top dose mostly 46.2 µM), without a hit: top-dose activity change, negative = growth inhibition, actives largely listed as inhibitors; DT40 Tdp1-/- hTDP1 cells, no CPT, ATP luminescence, 48 h; 420,000 compounds, 15% hits; further: potency means the concentration at half of the fitted maximal effect; nearly all actives have a fitted effect of over 55% in size
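DT40 Tdp1-/-;hTDP1 cells, no CPT (DMSO vehicle only), 400 cells/well; compounds pin-transferred; ≥48 hr, 37 °C; CellTiter-Glo 30 min RT dark, luminescence read.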
TDP1 block = qHTS Assay for Inhibitors of Tyrosyl-DNA Phosphodiesterase (TDP1); Tyrosyl-DNA phosphodiesterase 1 (Homo sapiens), Q9NUW8; recombinant TDP1, AlphaScreen DNA substrate cleavage; Potency, µM (highest dose often 130 µM), without a hit: top-dose activity change, negative = inhibition, hits mostly inhibitors; 350,000 compounds, 0.28% hits; further: potency means the concentration at half of the fitted maximal effect; nearly all actives have a fitted effect of over 40% in size
Target sequence (Q9NUW8 whole entry, looked up): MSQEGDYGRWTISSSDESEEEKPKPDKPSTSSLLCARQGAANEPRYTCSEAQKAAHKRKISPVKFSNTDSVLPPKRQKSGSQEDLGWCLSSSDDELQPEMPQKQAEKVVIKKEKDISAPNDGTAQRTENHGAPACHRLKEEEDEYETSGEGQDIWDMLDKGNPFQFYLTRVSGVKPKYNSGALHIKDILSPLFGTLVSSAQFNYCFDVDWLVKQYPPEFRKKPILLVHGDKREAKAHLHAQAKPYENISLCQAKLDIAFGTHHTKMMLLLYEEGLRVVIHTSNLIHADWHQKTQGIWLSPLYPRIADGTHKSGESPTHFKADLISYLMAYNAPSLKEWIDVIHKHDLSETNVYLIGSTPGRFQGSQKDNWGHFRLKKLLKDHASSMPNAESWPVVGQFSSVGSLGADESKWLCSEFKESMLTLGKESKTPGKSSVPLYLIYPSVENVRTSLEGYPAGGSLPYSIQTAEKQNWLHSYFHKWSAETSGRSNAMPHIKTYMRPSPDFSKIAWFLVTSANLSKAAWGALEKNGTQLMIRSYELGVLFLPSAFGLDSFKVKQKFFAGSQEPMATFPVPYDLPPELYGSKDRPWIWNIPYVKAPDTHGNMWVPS
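Here, a 5' biotin and 3' phosphotyrosine-FITC DNA oligonucleotide reports Tdp1 activity: intact substrate bridges AlphaScreen beads, while cleavage leaves a 3' phosphate and drops signal. All incubations at room temperature.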
ELG1 DNA repair = qHTS screen for small molecules that inhibit ELG1-dependent DNA repair in human embryonic kidney (HEK293T) cells expressing luciferase-tagged ELG1. HEK293T ELG1-luciferase reporter, luminescence, 16 h; DNA damage induced by 5-fluorouridine. Potency, µM (series often up to 46.1 µM), without a hit: at the highest dose activity change, negative = inhibition, most hits filed as inhibitors. 330,000 compounds, 2.3% hits. AID 504467, 2011; further: potency means the concentration at half of the fitted maximal effect; nearly all actives have a fitted effect of over 55% in size
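Overnight (16 hr) co-exposure of 2,000 cells/well to 5-fluorouridine and compound at 37 °C preceded detection. Luciferase was quantified via ONE-Glo luminescence; loss of signal denotes inhibition.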
Giardia killer = Small Molecules that selectively kill Giardia lamblia: qHTS; Giardia lamblia trophozoite viability; activity change, % at 7.66 µM, hits read low; 340,000 compounds, 0.15% hits; in the data active means activity change below about -80%; inconclusive means between about -30% and that limit;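 further: parasites exposed to compound for two days anaerobically before the ATP read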
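Anaerobic 48 hrs incubation at 37 deg C of 100 trophozoites/well with test compounds; ATPLite 1-Step luminescence, 15-30 min RT, reports cellular ATP as viability.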
IL1B secr inh = qHTS for Inhibitors of Inflammasome Signaling: IL-1-beta AlphaLISA Primary Screen | 360,000 compounds, 4.7% hits | activity change, % at 57.5 µM | THP-1 LPS/ATP IL-1B secretion, AlphaLISA, 16 h; hits give low values; in the data active means activity change below about -50%; inconclusive means mostly about -30% to -49%
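Secreted IL-1B measured by AlphaLISA bead assay after 16 h compound exposure of THP-1 cells; compounds (final up to 57.5 uM) added 1 h before LPS (250 ng/mL) and ATP (1.25 mM) stimulation; lower signal means less secretion.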
DT40 TDP1 CPT = qHTS for Inhibitors of human tyrosyl-DNA phosphodiesterase 1 (TDP1): qHTS in cells in presence of CPT; chicken DT40 Tdp1-/-;hTDP1 cells + 20 nM CPT, ATP luminescence, 48 h; Potency, µM (series often up to 46.2 µM), for inactives: at the top dose activity change, negative = growth inhibition, actives largely listed as inhibitors; 420,000 compounds, 12% hits; further: potency means the concentration at half of the fitted maximal effect; nearly all actives have a fitted effect of over 55% in size
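Chicken DT40 Tdp1-/- cells stably complemented with human TDP1 were seeded at 400 cells/well in medium containing 20 nM camptothecin, exposed to pin-transferred compounds, and grown at 37 °C for at least 48 hr. Viability was read as ATP luminescence.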
Active calls of the source: *; u = inconclusive; x = not tested or not shown; ! = repeats disagree; [ ] = remark or other dose. Most compounds without a hit are left out; they make up all but 19% or so of the library. Unless noted, the call rests on the fitted dose curve; in most records, active means well fitted curve in the direction sought with a large enough effect; inconclusive means small, poorly fitted or top-dose-only effect, or another doubt; inactive means no such curve, though single readings can be large; an effect the other way counts as inactive or inconclusive. On the % scale 0 is the no-effect control and ±100 the full control effect.

SMILES	DT40 TDP1 no CPT	TDP1 block	ELG1 DNA repair	Giardia killer	IL1B secr inh	DT40 TDP1 CPT
CC(=O)OC[C@@H]1CN(Cc2ccccc2)C[C@H](n2cnc3c(NC4CC4)ncnc32)O1	-2%	x	x	x	-19	-4%
CSc1ccc(S(=O)(=O)NCC(=O)OCC(=O)N2CCCC2=O)cc1[N+](=O)[O-]	u	-11%	16%	20	-96*	u
O=[N+]([O-])c1ccc(Nc2nc(NCCN3CCOCC3)nc(Nc3ccc(I)cc3)n2)cc1	4.5µM*	x	x	x	x	7.1µM*
Cc1ncc(CO)c(CO)c1OCC(O)CN1CCN(c2ccc(F)cc2)CC1 (stereo not given)	u	x	x	x	59	u
O=C(Nc1cccc(-n2cccn2)c1)C1CCCN(Cc2cccc(F)c2F)C1 (stereo not given)	21µM*	2%	u	4	9	23µM*
O=C(/C=C/c1ccc(-c2ccccc2[N+](=O)[O-])o1)c1ccccc1	23µM*	3%	u	-27	-67*	u
O=C(OCc1cccc(Cl)c1)c1cc(S(=O)(=O)N2CCCCC2)ccc1N1CCOCC1	29µM*	1%[56.1 µM]	u	-4	0	16µM*
COc1ccc(S(=O)(=O)N(C)C[C@H]2Oc3ccc(NC(=O)C4CCCCC4)cc3C(=O)N([C@H](C)CO)C[C@@H]2C)cc1	-27%	0%	-9%	2	0	-23%
O=C(OC1CCOC1=O)c1ccc(Cl)c(S(=O)(=O)N2CCCCC2)c1 (stereo not given)	3%	3%	9%	-22	21	0%
CC(C)(C)OC(=O)N1CCC(c2c(C(=O)N3CCN(c4ncccn4)CC3)cnn2-c2ccc(F)cc2)CC1	-5%	1%	x	x	x	-4%
COc1ccccc1C(=O)NNC(=S)NC(=O)c1cccs1	x	3%	1%	x	x	x
C[C@@H](CCc1ccc(O)cc1)NCCc1ccc(O)c(O)c1	11µM*	2%	x	x	x	6µM*
Nc1ccc(S(=O)(=O)NC2=NCCCCC2)cc1	-11%	4%	18%	-16	-5	-21%
O=C(CSc1oc(-c2ccco2)nc1S(=O)(=O)c1ccc(Br)cc1)c1ccc(Cl)cc1	u	-3%	x	x	x	u
Cc1cc(NC(=O)N2CC=C(c3c[nH]c4ccccc34)CC2)ccc1Br	u	8%	x	x	x	u
Cc1ccccc1/C=C\c1nc2ccccc2c(=O)n1Cc1ccccc1	u	6%	29µM*	-4	u	u
CN1CCN(C2=C(NS(=O)(=O)c3cccs3)C(=O)c3ccccc3C2=O)CC1	21µM*	x	-28%	16	69	16µM*
CN(C)S(=O)(=O)c1cccc(NC(=S)N/N=C/c2ccco2)c1	5.8µM*	10%	-6%	7	7	4.6µM*
CCc1ccc(C(O)(CNCc2ccccc2)c2ccccc2)cc1 (stereo not given)	21µM*	x	-7%	17	-10	23µM*
NS(=O)(=O)c1ccc(CCN=C(NS(=O)(=O)c2cccs2)c2ccccc2)cc1	30%	-2%	2%	4	15	-1%
Cc1ccc(-n2ncc(C(=O)NCc3ccccn3)c2C2CCN(C(=O)OC(C)(C)C)CC2)c(C)c1	21µM*	7%	x	x	x	u
COc1ccccc1C1CC(c2cccs2)=Nc2ccccc2S1 (stereo not given)	u	4%	u	-24	-1	u
O=C(NC1CCCCC1)C(c1ccc(O)cc1)N(C(=O)c1cnccn1)c1cccc(F)c1 (stereo not given)	-21%	1%	0%	-10	3	-5%
COc1ccccc1CNC(=O)C1CCCN(c2nnc(-n3c(C)ccc3C)s2)C1 (stereo not given)	u	3%	x	x	x	16µM*
Cc1csc(NC(=O)CSc2nnc(-c3ccoc3C)n2C(C)c2ccccc2)n1 (stereo not given)	u	x	-25%	-4	-18	u
SMILES	DT40 TDP1 no CPT	TDP1 block	ELG1 DNA repair	Giardia killer	IL1B secr inh	DT40 TDP1 CPT
N#Cc1cccc(N=c2ssnc2Cl)c1	6.5µM*	6%	u	13	-9	3.3µM*
Cc1ccc(-c2[nH]nc(N)c2N=Nc2cccc(Cl)c2C)cc1	13µM*	10%	u	-14	-76*	u
CCN(CC)CCOC(=O)c1ccc(NC(=O)Cn2ncc3c([nH]c4ccc(C)cc43)c2=O)cc1	3.3µM*	1%	x	x	x	4.1µM*
CC(=O)c1sc(-c2ccc(Cl)cc2)nc1C	12%	5%	u	5	13	-1%
Cc1ccc(S(=O)(=O)N2CCN(C(=O)c3ccc(COc4ccccc4)o3)CC2)cc1	u	3%	u	-1	-14	-18%
COc1cccc(/C=N/NC(=S)Nc2cccc(S(=O)(=O)N(C)C)c2)c1	8.2µM*	x	-4%	7	6	4.1µM*
CC1(c2ccc(OC(F)F)cc2)NC(=O)N(CC(=O)Nc2ccc3c(c2)OCO3)C1=O (stereo not given)	u	1%	-5%	-13	37	16µM*
CN(C)c1ccc(/C=N/NC(=O)c2ccco2)cc1	-13%	1%	u	3	-10	-5%
Nc1nc(Sc2ccc([N+](=O)[O-])c3nonc23)c2[nH]cnc2n1	3.3µM*	x	x	-2	-119*	1.8µM*
O=C1C=C(c2ccc3c(c2)OCO3)C[C@@H](c2ccc(Cl)cc2)C1	-12%	0%	13%	-2	36	-12%
CCCS(=O)(=O)c1c(S(=O)(=O)CCC)c2ccc(C(N)=O)cn2c1C(=O)OC	14%	0%	-6%	-9	-4	-12%
CN1C(=O)CSc2ccc(NC(=O)N3CCN(c4ccccc4)CC3)cc21	u	-5%	u	18	-8	u
O=C(CSc1nc(-c2ccc(F)cc2)[nH]c1-c1ccccc1)NCC1CCCO1 (stereo not given)	16µM*	2%	x	x	x	29µM*
CCOC(=O)C(C)(C)Sc1ncnc2nc[nH]c12	-10%	5%	-12%	1	-20	u
COc1cccc(Cc2nc3ccccc3nc2SCC(=O)Nc2ccccc2F)c1	-16%	0%	x	x	x	20%
Cc1ccc([C@@H]2CC=C(C(=O)O)[C@H](c3ccc(C(C)(C)C)cc3)N2S(=O)(=O)c2ccc(C)cc2)cc1	u	0%	u	-27	2	u
CC[C@]1(O)C[C@@H]2CN(CCc3c([nH]c4ccccc34)[C@@](C(=O)OC)(c3cc4c(cc3OC)N(C)C3[C@]45CCN4CC=C[C@](CC)(C45)[C@@H](OC(C)=O)[C@]3(O)C(=O)OC)C2)C1 (stereo not given in full)	0.016µM*	9%	x	x	x	0.025µM*
CCOc1ccc(NS(=O)(=O)c2cc(NC(=O)c3cccc(C)c3)ccc2Cl)cc1	u	0%	u	8	u	16µM*
